Laboratory results taken from PubChem BioAssay (NCATS).
Inconclusive results are not listed. Active and inactive are the calls of the source. Unless noted, the call rests on the fitted dose curve; in most records, active means well fitted inhibition curve with a large enough effect; inconclusive means small, poorly fitted or top-dose-only effect; inactive means no such curve, though single readings can be large or run the other way.

system: not listed separately; experiment: S16 Schwann cell PMP22 intronic element beta-lactamase assay (AID 624044; calls by dose curve; further: nearly all actives have a fitted effect of over 15% in size;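 on ratio activity, negative = inhibition: 0% = DMSO and -100% = potassium clavulanate positive control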); conditions: S16 rat Schwann cells, PMP22 element beta-lactamase FRET, 24 h; ratio activity, negative = inhibition: at 38.3 µM (top of the series)
In short: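 Beta-lactamase reporter under a PMP22 intronic regulatory element in stable S16 rat Schwann cells; 24 h compound exposure. 460 nm blue signal normalized between DMSO (0%) and potassium clavulanate, with 535 nm FRET tracking viability; curves classed by r2 and response.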
Potency means the concentration at half of the fitted maximal effect.

| Structure (SMILES) | Potency | ratio activity, negative = inhibition |
| --- | --- | --- |
| COc1cc(NS(C)(=O)=O)ccc1Nc1c2ccccc2nc2ccccc12 | 7.94 µM (active) |  |
| COc1cccc2c1C(=O)c1c(O)c3c(c(O)c1C2=O)C[C@@](O)(C(C)=O)C[C@@H]3O[C@H]1C[C@H](N)[C@H](O)[C@H](C)O1 | 0.126 µM (active) |  |
| CN1C2CCC1CC(OC(=O)c1c[nH]c3ccccc13)C2 (stereo not drawn) |  | -9.79% (inactive) |
| N[C@@H](Cc1cnc[nH]1)C(=O)O |  | 3.93% (inactive) |
| CCCCCCc1ccc(O)cc1O |  | 0.118% (inactive) |
| COC(=O)[C@H]1[C@H]2C[C@H]3c4[nH]c5ccccc5c4CCN3C[C@H]2CC[C@@H]1O |  | 2.18% (inactive) |
| C[C@@H]1C(=O)NC2=Nc3cccc(Cl)c3CN21 |  | 2.28% (inactive) |
| Nc1cc(Cl)c(NC2=NCCN2)c(Cl)c1 |  | 2.58% (inactive) |

molecular target: Glutaminase kidney isoform, mitochondrial (Homo sapiens) (UniProt O94925); experiment: qHTS for Inhibitors of Glutaminase (GLS): LOPAC Validation (AID 624146); conditions: glutaminase enzyme activity inhibition; series mostly up to 46.1 µM; activity change, negative = inhibition: at the top concentration; further: nearly all actives have a fitted effect of over 60% in size;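 on activity change, negative = inhibition: glutamate product detected by oxidase and peroxidase coupled Amplex red fluorescence gain; on the % scale 0 is the no-effect control and ±100 the full control effect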
In short: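 Compounds were pin-transferred onto hKGA, after which L-glutamine (1 mM solution) and a detection mix of glutamate oxidase, HRP and Amplex Red were added. Initial and 30 min RT fluorescence reads were collected.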

Glutaminase kidney isoform, mitochondrial (Homo sapiens), sequence (O94925 whole entry, looked up, canonical isoform): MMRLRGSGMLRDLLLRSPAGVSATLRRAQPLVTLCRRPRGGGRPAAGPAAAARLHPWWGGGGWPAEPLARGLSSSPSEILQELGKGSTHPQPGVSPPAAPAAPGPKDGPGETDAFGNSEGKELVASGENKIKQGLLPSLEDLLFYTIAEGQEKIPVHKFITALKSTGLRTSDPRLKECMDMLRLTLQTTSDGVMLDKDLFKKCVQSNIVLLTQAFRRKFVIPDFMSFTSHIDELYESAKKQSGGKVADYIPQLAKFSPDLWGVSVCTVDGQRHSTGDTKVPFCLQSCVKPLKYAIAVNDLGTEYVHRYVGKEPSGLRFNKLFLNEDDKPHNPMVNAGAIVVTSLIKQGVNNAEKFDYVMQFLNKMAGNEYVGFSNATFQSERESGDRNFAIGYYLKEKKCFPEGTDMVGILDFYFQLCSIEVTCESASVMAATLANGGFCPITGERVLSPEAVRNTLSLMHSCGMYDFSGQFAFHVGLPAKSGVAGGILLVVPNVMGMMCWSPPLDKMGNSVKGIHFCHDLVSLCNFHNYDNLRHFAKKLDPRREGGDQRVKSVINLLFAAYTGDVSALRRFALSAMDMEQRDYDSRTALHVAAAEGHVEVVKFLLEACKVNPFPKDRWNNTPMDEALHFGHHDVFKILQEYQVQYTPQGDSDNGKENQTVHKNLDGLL

| Structure (SMILES) | Potency | activity change, negative = inhibition |
| --- | --- | --- |
| COc1cc(NS(C)(=O)=O)ccc1Nc1c2ccccc2nc2ccccc12 | 1 µM (active) |  |
| CC(C)COC(=O)OCN1C(=O)CN(CCN2CC(=O)N(COC(=O)OCC(C)C)C(=O)C2)CC1=O |  | -6.56% (inactive) |
| N[C@H](CO)C(=O)O |  | 0.686% (inactive) |
| COc1cc2c(cc1O)CC[C@@H]1[C@@H]2CC[C@]2(C)[C@@H](O)CC[C@@H]12 | 1.58 µM (active) |  |
| CN1C2CCC1CC(OC(=O)c1c[nH]c3ccccc13)C2 (stereo not drawn) |  | -12% (inactive) |
| CCC(NC(C)C)C(O)c1ccc(O)c(O)c1 (stereo not drawn) |  | 101% (inactive) |
| N[C@@H](Cc1cnc[nH]1)C(=O)O |  | -26.9% (inactive) |
| C[C@]12CC[C@@H]3c4ccc(O)cc4CC[C@H]3[C@@H]1CC[C@@H]2O |  | -30.9% (inactive) |
| C[N+]1(CCCCC[N+]2(C)CCCC2)CCCC1 |  | -2.77% (inactive) |
| O=C(O)c1cc2cc(Cc3cccnc3)ccc2o1 |  | -3.66% (inactive) |
